{"source": "the supplement of paper PMC9897528", "data": [{"system": "Scedosporium aurantiacum CBS 136046", "assay": "growth inhibition relative to DMSO control (OD600); higher = more antifungal activity, active = 80 or more; extreme values may be limits of the assay", "conditions": "5 µM; 72 h; 37 °C", "values": [{"smiles": "Nc1nc(C(F)(F)F)cc2c1[nH]c(=O)n2Cc1ccccc1", "growth inhibition": "18.8% (inactive)"}, {"smiles": "CCc1cc(CCCOc2c(C)cc(-c3noc(C(F)(F)F)n3)cc2C)on1", "growth inhibition": "7.39% (inactive)"}, {"smiles": "FC(F)(F)Oc1ccc(Nc2ccc3cccc(Cl)c3n2)cc1", "growth inhibition": "25.3% (inactive)"}, {"smiles": "Cc1[nH]c2ccccc2c1CCNCc1ccc(/C=C/C(=O)NO)cc1", "growth inhibition": "26.8% (inactive)"}, {"smiles": "Clc1ccc(Cn2c(CN3CCCC3)nc3ccccc32)cc1", "growth inhibition": "15.5% (inactive)"}, {"smiles": "O=C1CCC(N2C(=O)c3ccccc3C2=O)C(=O)N1", "note": "(stereo not drawn)", "growth inhibition": "22.9% (inactive)"}, {"smiles": "CC(=O)N1CCN(c2ccc(OCC3COC(Cn4ccnc4)(c4ccc(Cl)cc4Cl)O3)cc2)CC1", "note": "(stereo not drawn)", "growth inhibition": "83.2% (active)"}, {"smiles": "CN(Cc1ccc(C(C)(C)C)cc1)Cc1cccc2ccccc12", "growth inhibition": "37.7% (inactive)"}, {"smiles": "O=C(NC(=O)N1CCCc2ccccc21)c1ccc(Cl)cc1Cl", "growth inhibition": "3.05% (inactive)"}, {"smiles": "Cc1cc(CCOc2c(C)cc(-c3nnn(C)n3)cc2C)on1", "growth inhibition": "3.61% (inactive)"}, {"smiles": "OC1O[C@H](CSc2ccc(F)cc2)[C@@H](O)[C@H]1O", "note": "(stereo partly drawn)", "growth inhibition": "16.7% (inactive)"}, {"smiles": "COc1ccc(NC(=O)CC2Sc3ncnn3C2=O)cc1", "note": "(stereo not drawn)", "growth inhibition": "0% (inactive)"}, {"smiles": "Oc1ccc2[nH]c(-c3ccccc3)nc2c1", "growth inhibition": "26.7% (inactive)"}, {"smiles": "Clc1ccc(COC(Cn2ccnc2)c2ccc(Cl)cc2Cl)c(Cl)c1", "note": "(stereo not drawn)", "growth inhibition": "80.6% (active)"}, {"smiles": "CC(Cc1ccccc1)C(=O)Nc1ccc(Cl)cc1C(=O)O", "note": "(stereo not drawn)", "growth inhibition": "0% (inactive)"}, {"smiles": "COc1cc(C(C(=O)NC2CCCCC2)N(C(=O)Cc2c[nH]c3ccccc23)c2ccc(C(C)C)cc2)cc(OC)c1OC", "note": "(stereo not drawn)", "growth inhibition": "6.79% (inactive)"}, {"smiles": "O=C(Nc1ncc(Cc2cccc3ccccc23)s1)C1CCCCC1", "growth inhibition": "4.7% (inactive)"}, {"smiles": "Nc1nc(O)c2ncn([C@@H]3O[C@H](CO)[C@@H](O)[C@H]3F)c2n1", "growth inhibition": "17.4% (inactive)"}, {"smiles": "NC[C@H]1O[C@H](O[C@H]2[C@H](O)[C@@H](O[C@H]3O[C@H](CO)[C@@H](O)[C@H](N)[C@H]3O)[C@H](N)C[C@@H]2N)[C@H](N)C[C@@H]1O", "growth inhibition": "15.5% (inactive)"}, {"smiles": "Cc1nc2ccc(Oc3ccccc3)cc2c2c1CCN2CCc1ccccc1", "growth inhibition": "54.5% (inactive)"}, {"smiles": "Cc1cccc(CC(=O)N[C@H]2CCOC2=O)c1", "growth inhibition": "16.6% (inactive)"}, {"smiles": "COc1cc(NS(=O)(=O)c2ccc(C)cc2)c2ncccc2c1", "growth inhibition": "27.9% (inactive)"}, {"smiles": "Cc1nc(N(C)C(=O)Cc2ccc(-c3ccccn3)cc2)sc1S(N)(=O)=O", "growth inhibition": "4.79% (inactive)"}, {"smiles": "CS(=O)(=O)c1ccc(Oc2ccc(Cl)cc2)cc1", "growth inhibition": "15.2% (inactive)"}, {"smiles": "O=C(Nc1ccc(F)cc1)c1nn(-c2ccccc2)c(=O)cc1Cl", "growth inhibition": "32.8% (inactive)"}, {"smiles": "CCCCCc1ccc(C(=O)NCCn2cc(CCCCCc3c[nH]c(N)n3)nn2)cc1", "growth inhibition": "46% (inactive)"}, {"smiles": "C[C@H](c1cccc2ccccc12)N(C)Cc1ccccc1", "growth inhibition": "14.5% (inactive)"}, {"smiles": "Cc1onc(-c2ccccc2)c1-c1ccc(S(N)(=O)=O)cc1", "growth inhibition": "41.2% (inactive)"}, {"smiles": "CCCNc1ccc(S(=O)(=O)Nc2cc(C)on2)cc1", "growth inhibition": "0.262% (inactive)"}, {"smiles": "CC(C)Oc1ccc(-n2cnc3cc(/C=C\\c4ccc(C(C)(C)O)cc4)ccc32)cc1", "growth inhibition": "28.5% (inactive)"}, {"smiles": "Fc1ccc(-n2cc(Cn3c(-c4cccc(F)c4)nc4ccccc43)nn2)cc1", "growth inhibition": "17.9% (inactive)"}, {"smiles": "O=C1C=C(c2ccccc2)S(=O)(=O)c2ccccc21", "growth inhibition": "12.3% (inactive)"}, {"smiles": "Clc1cccc(-c2nnc(-c3ccccc3)o2)c1", "growth inhibition": "1.29% (inactive)"}, {"smiles": "CC[C@@]1(O)C(=O)OCc2c1cc1n(c2=O)Cc2cc3c(CN(C)C)c(O)ccc3nc2-1", "growth inhibition": "21.5% (inactive)"}, {"smiles": "CC1(C)[C@H](C(=O)O)N2C(=O)C[C@H]2S1(=O)=O", "growth inhibition": "0% (inactive)"}, {"smiles": "Fc1ccc2c(/C=C/c3nnn[nH]3)c[nH]c2c1", "growth inhibition": "4.45% (inactive)"}, {"smiles": "CC(C)(C)c1cc(CCC(=O)N2CCC2)cc(C(C)(C)C)c1O", "growth inhibition": "11.9% (inactive)"}, {"smiles": "NC(=O)[C@@H]1CC[C@@H]2CN1C(=O)N2OS(=O)(=O)O", "growth inhibition": "0% (inactive)"}]}]}
